Reference: PubChem BioAssay (NCI)
Compounds without any hit were thinned out: in the full panel of roughly 83,000, 20% have a hit.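 For each line, cells grew in 96-well plates with the test compound present at a single concentration for 48 hours.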 A number with no mark means an inactive call. Calls of active or inactive are those of the source. The calls were made as follows: active = growth percent below 10; inactive = the rest.

Columns and labels:
Experiment in all cases: NCI-60 one-dose screen, 48 h (100 = growth as untreated, 0 = no growth, -100 = all killed)
Settings in all cases: 10 µM unless noted
NCI-H23 lung = system: NCI-H23 lung
NCI-H226 lung = system: NCI-H226 lung
NCI-H322M lung = system: NCI-H322M lung
HOP-62 NSCLC = system: HOP-62 NSCLC
NCI-H460 lung = system: NCI-H460 lung
HOP-92 NSCLC = system: HOP-92 NSCLC
NCI-H522 lung = system: NCI-H522 lung
A549/ATCC NSCLC = system: A549/ATCC NSCLC
786-0 renal = system: 786-0 renal
COLO 205 colon = system: COLO 205 colon
DU-145 prostate = system: DU-145 prostate
K-562 leukemia = system: K-562 leukemia
MALME-3M melanoma = system: MALME-3M melanoma
MDA-MB-231 breast = system: MDA-MB-231 breast
SF-268 CNS = system: SF-268 CNS
SF-295 CNS = system: SF-295 CNS
SF-539 CNS = system: SF-539 CNS
UACC-257 melanoma = system: UACC-257 melanoma
M14 melanoma = system: M14 melanoma

SMILES	growth (NCI-H23 lung)	growth (NCI-H226 lung)	growth (NCI-H322M lung)	growth (HOP-62 NSCLC)	growth (NCI-H460 lung)	growth (HOP-92 NSCLC)	growth (NCI-H522 lung)	growth (A549/ATCC NSCLC)	growth (786-0 renal)	growth (COLO 205 colon)	growth (DU-145 prostate)	growth (K-562 leukemia)	growth (MALME-3M melanoma)	growth (MDA-MB-231 breast)	growth (SF-268 CNS)	growth (SF-295 CNS)	growth (SF-539 CNS)	growth (UACC-257 melanoma)	growth (M14 melanoma)
O=c1[nH]nc(-c2ccc(Br)cc2)cc1Cc1ccc(O)cc1	98.5%	85.6%	126%	109%	103%	51.8%	89.5%	56.7%	103%	98.8%	91.5%	81.5%	106%	87.6%	89.8%	107%	102%	106%	107%
CCN1C(=O)/C(=c2\sc3n(c2=O)NC2C(N=3)N(CC)C(=O)N2CC)c2ccccc21 (configuration not stated)	38.5%	102%	47%	43.1%	18%	21.6%	15%	38.9%	38.2%	14.8%	17.8%	10.2%	36.7%	19.9%	63.9%	16.4%	-18.6% (active)	82.5%	38%
O=S(=O)(NCCNc1nccc(-c2c(-c3ccc(F)c(O)c3)nc3sccn23)n1)c1ccccc1	72.2%	99.8%	96.1%	98.9%	75.3%	63.9%	59.3%	81.8%	113%	33.9%	77.5%	37.2%	1.46% (active)	51.6%	84.5%	110%	94.3%	16.2%	14.5%
CCCCCCCCCCN=C(N)N=C(N)N	29.4%	47.4%	80.9%	50.6%	40.6%	21.2%	53%	70.1%	26.2%	32%	79.1%	21.3%	30.4%	38.8%	33.1%	42.8%	58.5%	48.5%	48.2%
CC(=O)c1c[nH]c2ccc(-c3ccnc(Nc4ccc(NC(=O)C5CCCC5)c(CN5CCOCC5)c4)n3)cc12	-36.4% (active)	-0.452% (active)	-11.5% (active)	2.51% (active)	-60.6% (active)	-5.65% (active)	-17.9% (active)	4.82% (active)	0.29% (active)	-31.9% (active)	-1.77% (active)	5.74% (active)	-81.8% (active)	-8.4% (active)	-41.7% (active)	-46.2% (active)	-84.6% (active)	-27.5% (active)	-67.7% (active)
O=C1/C(=C/c2ccc(O)cc2)COc2ccc(-c3ccccc3)cc21	95.9%	102%	94.1%	80.1%	66%	84.5%	84.2%	90.4%	21.4%	90.7%	59.7%	39.3%	116%	94.6%	69.1%	89.8%	90.7%	92.7%	86.6%
S=c1[nH]cccc1-c1nnc2n1Nc1nc3ccccc3cc1CS2	90.7%	91.1%	101%	90.1%	99.6%	99.5%	89%	110%	100%	111%	120%	99.5%	97.1%	92.9%	101%	112%	96.1%	110%	101%
CCOC(=O)c1cnc2c(cnn2CC)c1NN=C(C)C	96.5%	86.6%	94.6%	76.6%	106%	73.9%	74.4%	96.2%	86.5%	113%	100%	62.9%	99.7%	91.6%	92.4%	96.1%	94.8%	113%	106%
CN1CCN(c2c(F)cc(NC3=C(Cl)C(=O)c4ncccc4C3=O)cc2F)CC1	82.8%	97.1%	108%	111%	107%	41%	-9.58% (active)	109%	101%	64.7%	103%	2.2% (active)	-6.37% (active)	84.2%	93.3%	117%	98.1%	69.3%	76.5%
Clc1nc(Cl)c2ncn(CCOCCn3cnc4c(Cl)nc(Cl)nc43)c2n1	-78.5% (active)	-74.2% (active)	-97.1% (active)	-71.8% (active)	-62.8% (active)	-93.2% (active)	-85.4% (active)	-76.2% (active)	-92.9% (active)	-65.2% (active)	-99.1% (active)	-62.9% (active)	-73.2% (active)	-89.9% (active)	-83.3% (active)	-91.9% (active)	-89.9% (active)	-89.7% (active)	-84.9% (active)
CCN1C(=O)N(CC)C2C1NN=c1s/c(=C3\C(=O)Nc4ccccc43)c(=O)n12 (configuration not stated)	37.3%	93.2%	43.5%	5.9% (active)	9.09% (active)	-4.18% (active)	2.21% (active)	28.8%	27.7%	-25.1% (active)	14.9%	2.13% (active)	19%	25%	67.1%	8.72% (active)	-34.1% (active)	80.4%	20.1%
COc1cccc(CCC(=O)c2cc3c(N)c(C(=O)Nc4cccc(Cl)c4C)sc3nc2C)c1	37.4%	45.7%	43.6%	36.4%	7.76% (active)	48%	12.1%	27.3%	25.9%	7.16% (active)	13.8%	7.49% (active)	41.3%	16.9%	37.3%	2.95% (active)	-41.6% (active)	65.1%	16.4%
Cc1ccc(-c2c(Br)c(OC(=O)CO[C@@H]3C[C@H](C)CC[C@H]3C(C)C)c(-c3ccc(C)cc3C)c(Br)c2OC(=O)CO[C@H]2C[C@@H](C)CC[C@@H]2C(C)C)c(C)c1	98.6%	56.2%	103%	94.5%	105%	93.6%	79.4%	88.9%	96.8%	95.3%	106%	110%	106%	96.1%	100%	96.2%	101%	98.8%	91.5%
